# Activity calls are given as the source filed them.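 The calls were made as follows, unless noted: active = visual image review flags a hit and inhibition of aggregation exceeds 20%; inconclusive = visual hit but inhibition at or below 20%; inactive = no hit on visual image review.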
# Experiment: inhibitors of TNFa-induced NFkB p65 translocation, primary screen, imaging, HUVEC, MLSMR starter and 10KST1 sets (AID 438;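 active = inhibition above 20% together with a positive visual image hit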;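 also: compound added about 3h40 before a 20 min TNFalpha stimulation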;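 as to inhibition: signal is the nuclear over cytoplasmic p65 intensity ratio per well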)
# Conditions: HUVEC TNFa-induced p65 nuclear translocation; cell count: measured here: nuclei count (cytotoxicity indicator), at 2.08 µM; inhibition: at 2 µM, stronger effect = higher value, 0% TNFa-plus-vehicle, 100% no-TNFa wells
Structure (SMILES),inhibition,cell count
CCOCCCNC(=O)C(c1ccc(C)cc1)N(Cc1ccc2c(c1)OCO2)C(=O)c1cnccn1 (stereo not given),13.1% (inactive),275
CCc1cccc2c(=O)c(C(=O)N3CCCCCC3)c[nH]c12,-26.5% (inactive),538
Cn1c(NC(=O)c2ccccc2NC(=O)C(C)(C)C)nc2ccccc21,-3.2% (inactive),704
Cc1cccc(NC(=O)COc2ccc(Br)cc2)n1,-12.1% (inactive),457
Cc1ccc(-c2ccc(=O)n(CC(=O)NCCCN3CCCCC3C)n2)cc1 (stereo not given),5% (inactive),397
Cc1oc(-c2ccccc2F)nc1CS(=O)(=O)CC(=O)NCCCN1CCc2ccccc2C1,11% (inactive),649
O=C(c1ccc(S(=O)(=O)N2CCOCC2)cc1)N(c1ccc(F)cc1)C1C=CS(=O)(=O)C1 (stereo not given),-19.7% (inactive),774
CCC1CCCCN1C(=O)Cn1c(C(=O)OC)cc2sc(Cl)cc21 (stereo not given),-11.3% (inactive),505
CC(=O)Nc1ccc(N=Cc2nc(-c3ccc(C)cc3)oc2O)cc1,-11.6% (inactive),1080
COc1ccc(S(=O)(=O)Nc2ccc(F)c(Cl)c2)cc1OC,-18.6% (inactive),657
CCCCN(CC)CCCNC(=O)c1cc2c(=O)n(C)c3ccccc3c2n1C,3.3% (inactive),667
CC1(C)NC(=O)N(CN2C(=O)NC(C)(C)C2=O)C1=O,-7.9% (inactive),579
CCOC(=O)c1cnn(-c2sc(C(=O)OCC)c(C)c2C(=O)OCC)c1N,-1.9% (inactive),451
O=C(CCN1C(=O)C2C3C=CC(C3)C2C1=O)NC1CCCc2ccccc21 (stereo not given),7.3% (inactive),411
COc1ccc(NC(=O)C(C)NS(=O)(=O)c2ccccc2)cc1Cl (stereo not given),-15.9% (inactive),315
CCOc1cc(C2C3=C(CCCC3=O)N(C)C3=C2C(=O)CCC3)cc(Cl)c1O,12.5% (inactive),413
CN(C)c1cccc2c(S(=O)(=O)Nc3ccccn3)cccc12,11.1% (inactive),679
Cc1ccccc1-n1c(=O)cc(NCc2ccc3c(c2)OCO3)[nH]c1=O,1.6% (inactive),447
COc1ccc(-c2nc3cc(NC(=O)Cc4ccc(OC)c(OC)c4)ccc3o2)cc1,-25.3% (inactive),581
O=C(COc1ccccc1)NCC(c1cccs1)N1CCOCC1 (stereo not given),9% (inactive),412

Structure (SMILES),inhibition,cell count
COc1ccc(OCCN2C(=O)NC(C)(c3ccc(C)cc3)C2=O)cc1 (stereo not given),-14.7% (inactive),391
CCOC(=O)c1ccc(Oc2nc(SC)nc(N(C)C)n2)cc1,5.5% (inactive),467
CCC(C)NC(=O)C1(C)CCC(=O)N1CCc1ccc(OC)c(OC)c1 (stereo not given),-5.7% (inactive),447
O=C(CN1CCN(c2ncccn2)CC1)Nc1ccccc1-n1cccc1,13.4% (inactive),327
O=C1CCCN1Cc1ncnn1-c1ccccc1,-1.8% (inactive),453
CN(C)c1ccnc(NCc2ccccc2)c1C#N,2.1% (inactive),286
CCCc1cc(C(=O)Nc2ccc(C(C)=O)cc2)no1,-4.4% (inactive),566
O=C(CN(CCc1ccccc1)C(=O)CNS(=O)(=O)c1ccccc1)NCC1CCCO1 (stereo not given),11.7% (inactive),322
Cc1ccc(SCC(=O)NCCN2C(=O)CSC2=O)c(C)c1,22.6% (inactive),323
COc1cc(C)c(N)cc1C(C)C,-5.6% (inactive),422
O=C(CSc1ncnc2c1cnn2Cc1ccccc1)Nc1ccc2c(c1)OCCO2,0.9% (inactive),308
O=C(Cn1ncc2c(=O)oc3ccccc3c21)NCC1CCCO1 (stereo not given),6.6% (inactive),725
COc1ccccc1Oc1ccc(S(=O)(=O)N2CCOCC2)cc1S(=O)(=O)N1CCOCC1,2.9% (inactive),242
CCOC(=O)N1CCN(C(=O)c2ccc3c(SCC(=O)O)c4c(nc3c2)CCCC4)CC1,-5.2% (inactive),819
CCc1nc(NCCCN2CCOCC2)c2oc3ccccc3c2n1,-4.4% (inactive),573
COc1ccc(OC)c(-c2nc3c(C)n[nH]c(=O)c3[nH]2)c1,10.3% (inactive),536
O=C(Nc1cccc(-c2nnc(-c3ccccc3)o2)c1)C1CCCCC1,-2.8% (inactive),666
Cc1ccc(S(=O)(=O)Nc2cc(C(=O)O)ccc2N2CCCCC2)cc1,-20.1% (inactive),518
Cc1cc2n(n1)C(c1ccccc1)Nc1ccccc1-2 (stereo not given),-1.3% (inactive),410
Cc1ccc(C)c(C(=O)CC2(O)C(=O)N(C)c3ccccc32)c1 (stereo not given),0.7% (inactive),497

# Experiment: inhibitors of mutant huntingtin aggregation, primary screen, imaging, exon1htt(103Q)mCFP cells, high-content imaging (AID 483);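 also: compound exposure lasted 3 days before fixation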;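 as to nuclei count: percent of the per-plate median nuclei count of sample wells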
# Conditions: exon1htt(103Q)mCFP cell line, aggregate imaging, at 2 µM; inhibition of aggregation: stronger effect = higher value; nuclei count: measured here: cell count, toxicity
Structure (SMILES),nuclei count [%],inhibition of aggregation
CCOCCCNC(=O)C(c1ccc(C)cc1)N(Cc1ccc2c(c1)OCO2)C(=O)c1cnccn1 (stereo not given),102,16.3% (inactive)
CCc1cccc2c(=O)c(C(=O)N3CCCCCC3)c[nH]c12,87.7,7.9% (inactive)
Cn1c(NC(=O)c2ccccc2NC(=O)C(C)(C)C)nc2ccccc21,98.3,11.9% (inactive)
Cc1cccc(NC(=O)COc2ccc(Br)cc2)n1,110,-8.7% (inactive)
Cc1ccc(-c2ccc(=O)n(CC(=O)NCCCN3CCCCC3C)n2)cc1 (stereo not given),98.2,3% (inactive)
Cc1oc(-c2ccccc2F)nc1CS(=O)(=O)CC(=O)NCCCN1CCc2ccccc2C1,68.5,16.1% (inactive)
O=C(c1ccc(S(=O)(=O)N2CCOCC2)cc1)N(c1ccc(F)cc1)C1C=CS(=O)(=O)C1 (stereo not given),111,30.2% (inactive)
CCC1CCCCN1C(=O)Cn1c(C(=O)OC)cc2sc(Cl)cc21 (stereo not given),107,-19.4% (inactive)
CC(=O)Nc1ccc(N=Cc2nc(-c3ccc(C)cc3)oc2O)cc1,119,-4% (inactive)
COc1ccc(S(=O)(=O)Nc2ccc(F)c(Cl)c2)cc1OC,111,-7.4% (inactive)
CCCCN(CC)CCCNC(=O)c1cc2c(=O)n(C)c3ccccc3c2n1C,81.6,14.5% (inactive)
CC1(C)NC(=O)N(CN2C(=O)NC(C)(C)C2=O)C1=O,114,-22.5% (inactive)
CCOC(=O)c1cnn(-c2sc(C(=O)OCC)c(C)c2C(=O)OCC)c1N,99.7,-35.1% (inactive)
O=C(CCN1C(=O)C2C3C=CC(C3)C2C1=O)NC1CCCc2ccccc21 (stereo not given),104,4.3% (inactive)
COc1ccc(NC(=O)C(C)NS(=O)(=O)c2ccccc2)cc1Cl (stereo not given),116,2.6% (inactive)
CCOc1cc(C2C3=C(CCCC3=O)N(C)C3=C2C(=O)CCC3)cc(Cl)c1O,94.1,-3.2% (inactive)
CN(C)c1cccc2c(S(=O)(=O)Nc3ccccn3)cccc12,101,11.7% (inactive)
Cc1ccccc1-n1c(=O)cc(NCc2ccc3c(c2)OCO3)[nH]c1=O,74.9,40.2% (active)
COc1ccc(-c2nc3cc(NC(=O)Cc4ccc(OC)c(OC)c4)ccc3o2)cc1,88.5,-10.5% (inactive)
O=C(COc1ccccc1)NCC(c1cccs1)N1CCOCC1 (stereo not given),101,2% (inactive)

Structure (SMILES),nuclei count [%],inhibition of aggregation
COc1ccc(OCCN2C(=O)NC(C)(c3ccc(C)cc3)C2=O)cc1 (stereo not given),108,-4.1% (inactive)
CCOC(=O)c1ccc(Oc2nc(SC)nc(N(C)C)n2)cc1,110,-5.2% (inactive)
CCC(C)NC(=O)C1(C)CCC(=O)N1CCc1ccc(OC)c(OC)c1 (stereo not given),105,-2.3% (inactive)
O=C(CN1CCN(c2ncccn2)CC1)Nc1ccccc1-n1cccc1,81.3,16% (inactive)
O=C1CCCN1Cc1ncnn1-c1ccccc1,114,10.2% (inactive)
CN(C)c1ccnc(NCc2ccccc2)c1C#N,72.9,19% (inactive)
CCCc1cc(C(=O)Nc2ccc(C(C)=O)cc2)no1,128,1.1% (inactive)
O=C(CN(CCc1ccccc1)C(=O)CNS(=O)(=O)c1ccccc1)NCC1CCCO1 (stereo not given),99.8,-13.1% (inactive)
Cc1ccc(SCC(=O)NCCN2C(=O)CSC2=O)c(C)c1,93.3,-4.2% (inactive)
COc1cc(C)c(N)cc1C(C)C,81.4,5.2% (inactive)
O=C(CSc1ncnc2c1cnn2Cc1ccccc1)Nc1ccc2c(c1)OCCO2,94.9,27.1% (inactive)
O=C(Cn1ncc2c(=O)oc3ccccc3c21)NCC1CCCO1 (stereo not given),111,-2.2% (inactive)
COc1ccccc1Oc1ccc(S(=O)(=O)N2CCOCC2)cc1S(=O)(=O)N1CCOCC1,106,24.3% (inactive)
CCOC(=O)N1CCN(C(=O)c2ccc3c(SCC(=O)O)c4c(nc3c2)CCCC4)CC1,100,14.8% (inactive)
CCc1nc(NCCCN2CCOCC2)c2oc3ccccc3c2n1,106,-12.6% (inactive)
COc1ccc(OC)c(-c2nc3c(C)n[nH]c(=O)c3[nH]2)c1,18.1,13% (inactive)
O=C(Nc1cccc(-c2nnc(-c3ccccc3)o2)c1)C1CCCCC1,109,-15.1% (inactive)
Cc1ccc(S(=O)(=O)Nc2cc(C(=O)O)ccc2N2CCCCC2)cc1,98.1,15.4% (inactive)
Cc1cc2n(n1)C(c1ccccc1)Nc1ccccc1-2 (stereo not given),101,-2.5% (inactive)
Cc1ccc(C)c(C(=O)CC2(O)C(=O)N(C)c3ccccc32)c1 (stereo not given),106,-18% (inactive)

# — PubChem BioAssay
